# From the OligoGym collection
# Biological target: C2orf82
# Test: pooled miR-30 sensor sort-seq; sequence = guide strand
# Conditions: shRNA
# Also: reference of the scale not given here.
row,Sequence,sensor-assay potency score (higher = more potent)
1,CTGTGGAACATCGTCTGTGAGC,-2.1
2,TGGTCCAGCCGCTCCTGCGCGG,-1.68
3,CTCCTGTGGAACATCGTCTGTG,-1.6
4,TTTCTCAGCGCGACGACCACGA,0.0474
5,ACATCGTCTGTGAGCACCGCAG,-1.82
6,TCCTGTGGAACATCGTCTGTGA,-0.191
7,ATCGTCTGTGAGCACCGCAGGG,-1.34
8,TCTCAGCGCGACGACCACGAGC,-1.5
9,AACATCGTCTGTGAGCACCGCA,0.28
10,ACGAGCGCCAGCACCACGCAGG,-1.89
11,TGGAACATCGTCTGTGAGCACC,-1.29

# Biological target: C3orf22
# Test: as above
# Conditions: shRNA
row,Sequence,sensor-assay potency score (higher = more potent)
1,TTCTTGGCAAAATTCTCCTGGG,-0.771
2,TTACTCTGGTGAGACTTCTTGC,-0.146
3,TTTATTAGCTTGGTGTAGCTTT,0.257
4,TTGCACAGTGGAGGTGGTGATG,-1.21
5,TTGGCACCAACCTCTTCTGCAG,-0.633
6,TCCACTTCTTACTCTGGTGAGA,-1.65
7,TCTGTCAGCCACGACAACCTGT,-0.668
8,AAAGGTTGCACAGTGGAGGTGG,1.05
9,TCCTCCACTTCTTACTCTGGTG,-1.52
10,TGTACGGAAACTTCTTGGCAAA,-1.61
11,AACCTGTACGGAAACTTCTTGG,-1.12
12,TTCGAGTCGTTTGTGACCTCCC,0.262

# Biological target: C3orf33
# Test: as above
# Conditions: shRNA
row,Sequence,sensor-assay potency score (higher = more potent)
1,TCAAGCTGAAATCTGATCCTGT,0.793
2,TAAATTTTGATGTCAGTCGAAT,-0.673
3,TATAAGTTCTCTGAACTTCAGT,-0.164
4,TACTCCAGCCAACTTAACCAGC,-1.6
5,TTCTTTTTCAGAGTCTTCCTTC,0.254
6,TTTGATGTCAGTCGAATGCTTC,-0.51
7,TTGAATTTTTCTAAGTAACTTT,-0.235
8,TTAACAAGAACAGTTTTGCCAA,-0.169
9,TTTTTCATAATAACTTTCTTTT,-0.968
10,TTGTTCATGTTGTCTTTCCATA,-1.3
11,TTTAGCTCTTTTTGTAACCATG,-1.58
12,TAACTTTCTTTTTTCAAGCTGA,-0.0803

# Biological target: C3orf64
# Test: as above
# Conditions: shRNA
row,Sequence,sensor-assay potency score (higher = more potent)
1,TTTCCTACCACAAACAGTGTTA,-0.00284
2,TATAGCTTTGTAGCTCAGCAAA,-1.7
3,TAACATGTTGTAATTCTTCTTA,0.391
4,TTCATCTTCACAGTTGTACAGT,0.304
5,TATAGGTCTGAAGTTGAGCTGA,0.14
